From paper PMC4336329 (PLoS ONE, 2015) come the findings set out here.

Among all 310,000 compounds or so, about 2,200 (0.71%) showed an effect of 50% or more. Effects have a minus sign here. The list comes from a sample in which strong results are over-represented; it also holds similar structures and randomly drawn compounds.

For the assay, the target named is human ether-à-go-go-related gene (hERG) potassium channel (human, UniProt Q12809). The assay is described as follows: primary screen, population patch clamp on CHO cells stably expressing hERG; higher = less effect of the substance.
Chain of human ether-à-go-go-related gene (hERG) potassium channel (Q12809 whole entry, looked up): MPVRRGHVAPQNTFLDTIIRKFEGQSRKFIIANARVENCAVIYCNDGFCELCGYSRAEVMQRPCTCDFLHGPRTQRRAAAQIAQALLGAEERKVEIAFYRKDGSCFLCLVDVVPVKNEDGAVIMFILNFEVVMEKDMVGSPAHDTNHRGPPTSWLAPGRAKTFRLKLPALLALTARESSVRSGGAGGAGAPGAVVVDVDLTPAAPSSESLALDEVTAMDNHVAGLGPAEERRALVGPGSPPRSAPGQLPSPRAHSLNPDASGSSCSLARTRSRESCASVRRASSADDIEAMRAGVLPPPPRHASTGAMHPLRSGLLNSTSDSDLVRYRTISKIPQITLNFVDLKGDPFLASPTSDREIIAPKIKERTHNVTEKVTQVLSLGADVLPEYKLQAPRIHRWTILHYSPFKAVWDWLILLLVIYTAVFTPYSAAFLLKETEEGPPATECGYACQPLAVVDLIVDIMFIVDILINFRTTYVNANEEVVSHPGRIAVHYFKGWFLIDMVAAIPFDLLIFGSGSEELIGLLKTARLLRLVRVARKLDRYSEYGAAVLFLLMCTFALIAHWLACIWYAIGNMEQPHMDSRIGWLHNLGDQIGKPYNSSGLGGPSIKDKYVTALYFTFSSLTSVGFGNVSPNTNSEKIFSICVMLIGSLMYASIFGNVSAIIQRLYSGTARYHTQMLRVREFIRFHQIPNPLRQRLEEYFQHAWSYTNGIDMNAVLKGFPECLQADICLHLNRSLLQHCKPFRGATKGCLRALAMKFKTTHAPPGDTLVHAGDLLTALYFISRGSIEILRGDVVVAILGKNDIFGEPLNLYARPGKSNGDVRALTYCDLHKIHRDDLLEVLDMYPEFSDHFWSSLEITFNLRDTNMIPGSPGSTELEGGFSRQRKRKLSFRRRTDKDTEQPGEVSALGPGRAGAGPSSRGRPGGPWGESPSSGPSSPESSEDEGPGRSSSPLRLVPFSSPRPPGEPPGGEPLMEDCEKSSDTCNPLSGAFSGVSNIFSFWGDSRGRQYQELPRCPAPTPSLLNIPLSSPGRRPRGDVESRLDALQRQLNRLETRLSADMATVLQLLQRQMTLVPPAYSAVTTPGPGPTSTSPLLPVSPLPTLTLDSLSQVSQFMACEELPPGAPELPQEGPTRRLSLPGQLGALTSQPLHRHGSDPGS
`Cc1cc(NC(=O)c2ccc(F)cc2)n(-c2ccccc2)n1`: the “hERG current change (%, negative = inhibition) at 1uM” value was -75.3%. Turning to `COc1ccc(C(=O)C2CCCN(Cc3cnc(N4CCOCC4)s3)C2)cc1F` (stereo not drawn), the “hERG current change (%, negative = inhibition) at 1uM” value came out at -17.9%. The same measure for `Br.N=c1n(CCN2CCOCC2)c2ccccc2n1Cc1ccccc1Br`: -51.7%. Next, `C(=C\c1ccccc1)/CSc1nnc(-c2ccncc2)n1Cc1ccco1`: -26.9%. As to `CCN1CCN(c2oc(COc3ccc(Cl)cc3)nc2C#N)CC1`, the “hERG current change (%, negative = inhibition) at 1uM” value is -79.3%. The same measure for `Cc1cc(C)cc(NC(=S)NC2CC3CCCC(C2)N3CC(C)C)c1` (stereo not drawn): 11.3%; for `COc1ccccc1OCC(=O)N1CCCC(N2CCN(c3ccc(F)cc3)CC2)C1` (stereo not drawn): 4.57%. As for `COc1ccc(CNC(=O)NCc2ccc(OC)c(OC)c2)cc1OC`, the “hERG current change (%, negative = inhibition) at 1uM” value is listed as 17.1%. In the case of `CC1CCN(CCCNC(=O)C2CCC(CNS(=O)(=O)c3ccccc3)CC2)CC1` (stereo not drawn), the “hERG current change (%, negative = inhibition) at 1uM” value is 16.3%. The same measure for `CC(C)Oc1ccc(C(=O)NC2CCN(Cc3ccccc3)CC2)cc1`: -21%. Regarding `C=C1CC(C)OC(c2ccccc2OCC(O)CN2CCCCC2)C1` (stereo not drawn), the “hERG current change (%, negative = inhibition) at 1uM” value is on record as -63.3%. Next, `CCOC(=O)C1CCN(CC(=O)c2c(C)[nH]c3cc(C)ccc23)CC1`: -26.8%. Take `N=c1c(C(=O)NCc2ccccc2)cc2c(=O)n3ccccc3nc2n1CCCN1CCOCC1`: the “hERG current change (%, negative = inhibition) at 1uM” value is listed as -80.7%. Next, `C/C(=N/N1CCN(c2ccccc2)CC1)c1cccc([N+](=O)[O-])c1`: 8.81%; `CCCCN(C)CCN1C(=O)C2C(C(=O)Nc3ccc(C)cc3)C3C=CC2(O3)C1C(=O)NC1CCCCC1` (stereo not drawn): 15.1%; `O=S(=O)(N/N=C/c1cn(Cc2ccccc2)c2ccccc12)c1ccccc1`: 6.23%. As for `CN(C)c1ccc(/C=N/NC(=O)C(O)(c2ccccc2)c2ccccc2)o1`, the “hERG current change (%, negative = inhibition) at 1uM” value is given as -5.86%.

In the case of `CCN(CC)CCn1c(=N)n(CC(O)COc2cccc(C)c2)c2ccccc21.Cl` (stereo not drawn), the “hERG current change (%, negative = inhibition) at 1uM” value stood at -22.1%. As for `CCN1CCN(P2(=O)C=C(c3ccccc3)OC(c3ccccc3)=C2)CC1`, the “hERG current change (%, negative = inhibition) at 1uM” value is on record as -86.5%. As for `CN(C)S(=O)(=O)N1CCN(c2ccccc2)CC1`, the “hERG current change (%, negative = inhibition) at 1uM” value is reported as -0.132%.

For the compound `COc1cc(CN2CCC(C)CC2)ccc1OCc1ccccc1.O=C(O)C(=O)O`, the “hERG current change (%, negative = inhibition) at 1uM” value was -3.21%. Next, `CCOC(=O)N1CCN(C(=O)COC(=O)c2ccc(O)cc2O)CC1`: 16.8%. Next, `Cc1ccc(Nc2nc(N)nc(CN3CCN(Cc4ccc5c(c4)OCO5)CC3)n2)c(C)c1`: -70.5%. For the compound `N=c1n(CCOc2ccccc2)c2ccccc2n1CCN1CCOCC1`, the “hERG current change (%, negative = inhibition) at 1uM” value turned out to be -10%. For `O=C(CN1CCN(CC(=O)Nc2cccc(F)c2)CC1)Nc1ccc(-c2ccccc2)cc1`, the “hERG current change (%, negative = inhibition) at 1uM” value is given as 13.6%. In the case of `O=C(Nc1cc(Br)ccc1O)C1CC(c2ccccc2Cl)=NO1` (stereo not drawn), the “hERG current change (%, negative = inhibition) at 1uM” value is reported as 18.5%. Next, `Cc1onc(NC(=O)NC(=O)c2c(F)cccc2Cl)c1Br`: 10.4%. `CC(C)NC(=O)C1CCN(C2CCN(C(=O)c3cc4c(s3)CCCCC4)CC2)CC1`: the “hERG current change (%, negative = inhibition) at 1uM” value is on record as 6.33%. In the case of `CC1(c2nnc(Cc3ccccc3)o2)CC(c2ccccc2[N+](=O)[O-])=NO1` (stereo not drawn), the “hERG current change (%, negative = inhibition) at 1uM” value came out at 0.886%.

Take `Cc1ccc2nc(SCC(=O)NCc3ccco3)nc(=O)n2c1`: the “hERG current change (%, negative = inhibition) at 1uM” value was 11.3%. Next, `Cc1ccc(CN2CCN(Cc3cccc4nccnc34)CC2CCO)cc1` (stereo not drawn): -53.3%; `O=c1[nH]c2ccccc2n1CCCN1CCC(n2c(=O)[nH]c3cc(Cl)ccc32)CC1`: -46.8%. The same measure for `O=C(COC(=O)c1ccc2ncsc2c1)Nc1cc([N+](=O)[O-])ccc1Cl`: 7.27%. The same measure for `COc1ccc(OC)c(C2CC(=O)NC(SC)=C2C#N)c1` (stereo not drawn): 7.92%. On to `Cc1cccc(C)c1OCC(O)CN1CCc2ccccc2C1.Cl` (stereo not drawn), for which the “hERG current change (%, negative = inhibition) at 1uM” value is reported as -24.3%. The same measure for `Cc1ccc(N2C(=O)CC(N3CCN(c4ccccn4)CC3)C2=O)cc1` (stereo not drawn): -8.68%; for `CSc1ccc(/C=C(\NC(=O)c2ccccc2)C(=O)NCCN2CCOCC2)cc1`: -44.3%; for `COC(=O)C1=CNC=C(C(=O)OC)C1c1cccc(OC)c1`: 9.02%. `COc1ccc(CNC(=O)C2(CC3CC(c4ccccc4)=NO3)CCN(C(=O)CCCCCBr)CC2)cc1` (stereo not drawn): the “hERG current change (%, negative = inhibition) at 1uM” value is -60.3%.

Take `CCCCOc1ccc(Cc2c(COCC)[nH]c(=S)[nH]c2=O)cc1`: the “hERG current change (%, negative = inhibition) at 1uM” value stood at 13%. Regarding `CCCCNC(=O)CCCCCNS(=O)(=O)c1ccc(Br)cc1`, the “hERG current change (%, negative = inhibition) at 1uM” value was -26.3%. For `CN1CCCC(C(=O)c2ccc(Cl)cc2)C1` (stereo not drawn), the “hERG current change (%, negative = inhibition) at 1uM” value is given as -2.93%.
